Consider 13 molecules from PubChem BioAssay (NCATS).

SMILES strings stand for the structures. Inconclusive results are not listed. Unmarked numbers belong to inactive results. Active and inactive are the calls of the source. The call rests on the fitted dose curve.
On the % scale 0 is the no-effect control and ±100 the full control effect; potency means the concentration at half of the fitted maximal effect.

A short description of the assay: Validation screen for inhibitors of Lassa infection (AID 463096). Particulars: Lassa virus infection, cell-based; series mostly up to 46.1 µM; activity change, negative = inhibition: at the top concentration.
`C[C@@H](Oc1ccc(Oc2cnc3ccc(Cl)cc3n2)cc1)C(=O)O`: the “activity change, negative = inhibition” value was -16.5%.
Still for that read-out and setting: to `CC(O)[C@@H](O)[C@H]1CNc2nc(N)[nH]c(=O)c2N1` (stereo partly drawn) belongs 14.6%.
`Nc1nc(Cl)nc2c1ncn2[C@@H]1O[C@H](CO)[C@H](O)[C@H]1O`: the “activity change, negative = inhibition” value is -10.4%.
On to `NCC1OC(O[C@@H]2[C@H](O)[C@@H](OC3C(O)C(N)CC(N)C3OC3OC(CO)C(O)C(O)C3N)O[C@@H]2CO)C(N)C(O)C1O` (stereo partly drawn), for which the “activity change, negative = inhibition” value is -13.2%.
Same read-out and setting: the result for `CN1C(=O)CCC1c1cccnc1` (stereo not drawn) reads 1.28%.
In the case of `C1CCC(N=C(NC23CC4CC(CC(C4)C2)C3)N2CCOCC2)CC1`, the “activity change, negative = inhibition” value is -27.4%.
`Nc1ncnc2c1ncn2[C@@H]1O[C@H](COP(=O)(O)OP(=O)(O)OP(=O)(O)OP(=O)(O)OC[C@@H]2O[C@H](n3cnc4c(N)ncnc43)[C@@H](O)[C@@H]2O)[C@H](O)[C@H]1O`: the “activity change, negative = inhibition” value was 22.1%.
For the molecule `O=C1C(SCCO)=C(SCCO)C(=O)c2ccccc21`, the Potency is 5.01 µM (active).
With `OC[C@H]1O[C@@H](n2cnc3c(NC4CCCC4)ncnc32)[C@H](O)[C@H]1O`, the “activity change, negative = inhibition” value was -5.39%.
Take `Nc1nc(SCc2ccc([N+](=O)[O-])cc2)c2ncn([C@@H]3O[C@H](CO)[C@H](O)[C@H]3O)c2n1`: the “activity change, negative = inhibition” value is 15.2%.
The same measure, in the same setting: to `CCCCCCCCCCCCCCC/C=C/[C@@H](O)[C@H](NC(=O)CCCCCCCCCCCCC)OC` (tested in a mixture with another compound) belongs 7.83%; to `Nc1ncnc2c1nc(Sc1ccc(Cl)cc1)n2[C@H]1O[C@@H]2COP(=O)(O)O[C@H]2[C@@H]1O`, -14.1%.
Consider `Cc1cn([C@H]2C[C@@H](N=[N+]=[N-])[C@@H](CO)O2)c(=O)[nH]c1=O`, for which the “activity change, negative = inhibition” value is 10.9%.
